Source: publication PMC9911399, “Two distinct binding modes provide the RNA-binding protein RbFox with extraordinary sequence specificity”
Substitutions are numbered along the chain they refer to; changes in the protein carry UniProt numbers. The full ranking holds about 16,000 sequences; the median of “ka relative to ugcaugu” is about 0.0091, and the highest 2% start at about 0.032. Shown is part of a subset that was picked to be rich in the highest values.

T1: RBFOX1 RRM (Homo sapiens, UniProt Q9NWB1 109-208)
T1 sequence: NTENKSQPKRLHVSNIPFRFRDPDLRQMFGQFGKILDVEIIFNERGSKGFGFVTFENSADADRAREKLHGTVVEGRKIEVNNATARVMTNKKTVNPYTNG

B1: GCUUGAU (DNA:RNA)
RNA: GGGAGACCGGAAUUCAGAUUGUCCGCUUGAUUUAAAUCCCGUCGUAGCCACCA
DNA 1: CAATCTGAATTCCGGTCTCCC
DNA 2: TGGTGGCTACGACGGGATT
B2: UACUGGA (DNA:RNA)
RNA: B1 RNA with G25U, C26A, U27C, A30G, U31A
DNA 1: CAATCTGAATTCCGGTCTCCC
DNA 2: TGGTGGCTACGACGGGATT
B3: UCGUGAG (DNA:RNA)
RNA: B1 RNA with G25U, U27G, U31G
DNA 1: CAATCTGAATTCCGGTCTCCC
DNA 2: TGGTGGCTACGACGGGATT
B4: UGGCCGG (DNA:RNA)
RNA: GGGAGACCGGAAUUCAGAUUGUCCUGGCCGGUUAAAUCCCGUCGUAGCCACCA
DNA 1: CAATCTGAATTCCGGTCTCCC
DNA 2: TGGTGGCTACGACGGGATT
B5: UGGCCUG (DNA:RNA)
RNA: B4 RNA with G30U
DNA 1: CAATCTGAATTCCGGTCTCCC
DNA 2: TGGTGGCTACGACGGGATT
B6: UGGCCGA (DNA:RNA)
RNA: B4 RNA with G31A
DNA 1: CAATCTGAATTCCGGTCTCCC
DNA 2: TGGTGGCTACGACGGGATT
B7: UGUGGCC (DNA:RNA)
RNA: B1 RNA with G25U, C26G, U28G, A30C, U31C
DNA 1: CAATCTGAATTCCGGTCTCCC
DNA 2: TGGTGGCTACGACGGGATT
B8: UGGCCUC (DNA:RNA)
RNA: B4 RNA with G30U, G31C
DNA 1: CAATCTGAATTCCGGTCTCCC
DNA 2: TGGTGGCTACGACGGGATT
B9: UGGCCGC (DNA:RNA)
RNA: B4 RNA with G31C
DNA 1: CAATCTGAATTCCGGTCTCCC
DNA 2: TGGTGGCTACGACGGGATT
B10: UGCGGUG (DNA:RNA)
RNA: B4 RNA with G27C, C28G, C29G, G30U
DNA 1: CAATCTGAATTCCGGTCTCCC
DNA 2: TGGTGGCTACGACGGGATT
B11: CAUGUGG (DNA:RNA)
RNA: B4 RNA with U25C, G26A, G27U, C28G, C29U
DNA 1: CAATCTGAATTCCGGTCTCCC
DNA 2: TGGTGGCTACGACGGGATT
B12: GCUACAC (DNA:RNA)
RNA: B1 RNA with U28A, G29C, U31C
DNA 1: CAATCTGAATTCCGGTCTCCC
DNA 2: TGGTGGCTACGACGGGATT
B13: CAAUAAC (DNA:RNA)
RNA: B1 RNA with G25C, C26A, U27A, G29A, U31C
DNA 1: CAATCTGAATTCCGGTCTCCC
DNA 2: TGGTGGCTACGACGGGATT
B14: CGAGGGG (DNA:RNA)
RNA: B4 RNA with U25C, G27A, C28G, C29G
DNA 1: CAATCTGAATTCCGGTCTCCC
DNA 2: TGGTGGCTACGACGGGATT
B15: AAUAUAG (DNA:RNA)
RNA: B1 RNA with G25A, C26A, U28A, G29U, U31G
DNA 1: CAATCTGAATTCCGGTCTCCC
DNA 2: TGGTGGCTACGACGGGATT
B16: GCUGCUA (DNA:RNA)
RNA: B1 RNA with U28G, G29C, A30U, U31A
DNA 1: CAATCTGAATTCCGGTCTCCC
DNA 2: TGGTGGCTACGACGGGATT
B17: UGGAUGA (DNA:RNA)
RNA: B4 RNA with C28A, C29U, G31A
DNA 1: CAATCTGAATTCCGGTCTCCC
DNA 2: TGGTGGCTACGACGGGATT
B18: UGGAUGG (DNA:RNA)
RNA: B4 RNA with C28A, C29U
DNA 1: CAATCTGAATTCCGGTCTCCC
DNA 2: TGGTGGCTACGACGGGATT
B19: UGGAGGC (DNA:RNA)
RNA: B4 RNA with C28A, C29G, G31C
DNA 1: CAATCTGAATTCCGGTCTCCC
DNA 2: TGGTGGCTACGACGGGATT
B20: UGGAUGC (DNA:RNA)
RNA: B4 RNA with C28A, C29U, G31C
DNA 1: CAATCTGAATTCCGGTCTCCC
DNA 2: TGGTGGCTACGACGGGATT
B21: UGGAGUC (DNA:RNA)
RNA: B4 RNA with C28A, C29G, G30U, G31C
DNA 1: CAATCTGAATTCCGGTCTCCC
DNA 2: TGGTGGCTACGACGGGATT
B22: UGGAUUC (DNA:RNA)
RNA: B4 RNA with C28A, C29U, G30U, G31C
DNA 1: CAATCTGAATTCCGGTCTCCC
DNA 2: TGGTGGCTACGACGGGATT
B23: UGCUGGA (DNA:RNA)
RNA: B4 RNA with G27C, C28U, C29G, G31A
DNA 1: CAATCTGAATTCCGGTCTCCC
DNA 2: TGGTGGCTACGACGGGATT
B24: UGGAAUC (DNA:RNA)
RNA: B4 RNA with C28A, C29A, G30U, G31C
DNA 1: CAATCTGAATTCCGGTCTCCC
DNA 2: TGGTGGCTACGACGGGATT
B25: UGAGUCU (DNA:RNA)
RNA: B4 RNA with G27A, C28G, C29U, G30C, G31U
DNA 1: CAATCTGAATTCCGGTCTCCC
DNA 2: TGGTGGCTACGACGGGATT
B26: UCCUGGA (DNA:RNA)
RNA: B1 RNA with G25U, U27C, A30G, U31A
DNA 1: CAATCTGAATTCCGGTCTCCC
DNA 2: TGGTGGCTACGACGGGATT
B27: UGGAUUG (DNA:RNA)
RNA: B4 RNA with C28A, C29U, G30U
DNA 1: CAATCTGAATTCCGGTCTCCC
DNA 2: TGGTGGCTACGACGGGATT
B28: UGAUGGA (DNA:RNA)
RNA: B4 RNA with G27A, C28U, C29G, G31A
DNA 1: CAATCTGAATTCCGGTCTCCC
DNA 2: TGGTGGCTACGACGGGATT

What follows are binders tested against T1, RBFOX1 RRM (assay: EMSA; HiTS-Eq, 1 nM pool, 10 min; buffer printed only for the single-RNA assays: 10 mM Tris pH 7.5, 150 mM NaCl, 3.4 mM EDTA, 0.001% NP-40, 30 C). Conditions: tags: His6 N-terminal (pET28a); label: 5' 32P.
Method in brief: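 Relative association constants, normalised to the cognate motif, were derived by comparing read counts of each RNA species with those of the control reaction. The RNA sequenced was the free fraction, separated by 8% native PAGE after a 10 min equilibration in 50 µL of 1 nM 5′-radiolabelled RNA (7 randomized nucleotides) with increasing concentrations of purified wild-type or mutant RbFox RRM.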

Binder | binding signal
B1 | 0.0264 KA relative to UGCAUGU
B2 | 0.00358 KA relative to UGCAUGU
B3 | 0.00953 KA relative to UGCAUGU
B4 | 0.0318 KA relative to UGCAUGU
B5 | 0.0426 KA relative to UGCAUGU
B6 | 0.0244 KA relative to UGCAUGU
B7 | 0.0234 KA relative to UGCAUGU
B8 | 0.0279 KA relative to UGCAUGU
B9 | 0.0225 KA relative to UGCAUGU
B10 | 0.0288 KA relative to UGCAUGU
B11 | 0.00494 KA relative to UGCAUGU
B12 | 0.00819 KA relative to UGCAUGU
B13 | 0.00247 KA relative to UGCAUGU
B14 | 0.00639 KA relative to UGCAUGU
B15 | 0.00237 KA relative to UGCAUGU
B16 | 0.0167 KA relative to UGCAUGU
B17 | 0.0437 KA relative to UGCAUGU
B18 | 0.0304 KA relative to UGCAUGU
B19 | 0.0186 KA relative to UGCAUGU
B20 | 0.0582 KA relative to UGCAUGU
B21 | 0.0349 KA relative to UGCAUGU
B22 | 0.0192 KA relative to UGCAUGU
B23 | 0.0106 KA relative to UGCAUGU
B24 | 0.0233 KA relative to UGCAUGU
B25 | 0.0175 KA relative to UGCAUGU
B26 | 0.00715 KA relative to UGCAUGU
B27 | 0.0448 KA relative to UGCAUGU
B28 | 0.00526 KA relative to UGCAUGU
